From PubChem BioAssay (NCATS) come the findings set out here.

Records with an inconclusive call do not appear. Entries that show only a call come without a potency. Active and inactive are the calls of the source. The call rests on the fitted dose curve; in most records, active means well fitted curve in the direction sought with a large enough effect; inconclusive means small, poorly fitted or top-dose-only effect, or another doubt; inactive means no such curve, though single readings can be large; an effect the other way counts as inactive or inconclusive.

For assay [1], the target named is Aldehyde dehydrogenase, mitochondrial (Homo sapiens) (UniProt P05091). The assay can be described thus: qHTS for Inhibitors of the Aldehyde Dehydrogenase Family (ALDH2) Primary screen (AID 2061308). Further: nearly all actives have a fitted effect of over 55% in size. In general terms: In qHTS, concentration-response curves come from the screen itself.
Assay [2] has as its target Retinaldehyde dehydrogenase 3 (Homo sapiens) (UniProt P47895). The assay can be described thus: qHTS for Inhibitors of the Aldehyde Dehydrogenase Family (ALDH1A3) Primary screen (AID 2061315).

For the molecule `COC(=O)c1ccccc1S(=O)(=O)Nc1ccc(OC)cc1`, the Potency entry in assay [1] and in assay [2] was “inactive” each time.

For the molecule `CCCn1c(-c2ccc(F)cc2)nc2c(NCCCN3CCOCC3)nc(C)nc21`, the Potency result in assay [1] and in assay [2] was “inactive” in each case.

For `Cc1ccc(Nc2nc(-c3ccncc3)nc3ccccc23)cc1F`, the Potency entry in assay [1] and in assay [2] was “inactive” each time.

As to `COc1ccc(-c2ccc3ncnc(N(C)Cc4csc(C)n4)c3c2)cc1OC`, the Potency entry in assay [1] and in assay [2] was “inactive” throughout.

Consider `O=C(Nc1nnc(-c2ccco2)o1)c1ccc(Cl)c(Cl)c1`, for which the Potency entry in assay [1] and in assay [2] was “inactive” throughout.

As to `CCCCNc1nc(C)nc2c1nc(-c1ccccc1)n2CC(C)(C)CN(C)C`, the Potency result in assay [1] and in assay [2] was “inactive” each time.

`CCOc1ccc(CCNC(=O)c2ccnn2Cc2cccc(C)c2)cc1OCC`: the Potency entry in assay [1] and in assay [2] was “inactive” in each case.

In the case of `Cc1ccc(NS(=O)(=O)c2cc3c(cc2N(C)CCN(C)C)NC(=O)CC3)cc1C`, the Potency result in assay [1] and in assay [2] was “inactive” in each case.

For the molecule `COc1ccc2cc3c(NC(=O)c4ccco4)nn(C)c3nc2c1`, the Potency entry in assay [1] and in assay [2] was “inactive” in each case.

Consider `NC(=O)c1cnc(N[C@@H]2CCCC[C@H]2N)nc1Nc1cccc(-n2nccn2)c1`, for which the Potency entry in assay [1] and in assay [2] was “inactive” throughout.

As to `CC(=O)Nc1ccc(S(=O)(=O)N2CCCN(S(=O)(=O)c3ccc4c(c3)OCCO4)CC2)cc1`, the Potency result in assay [1] and in assay [2] was “inactive” each time.

Take `COc1ccc(CN(Cc2ccccc2)C(=O)c2ccc(OC)cc2O)cc1`: the Potency entry in assay [1] and in assay [2] was “inactive” each time.

With `Cc1ccc(OCCn2c(CCNC(=O)Cc3cccc(F)c3)nc3ccccc32)cc1`, the Potency result in assay [1] and in assay [2] was “inactive” throughout.

Regarding `CCc1cccc(Nc2nn3c(=O)c4ccccc4nc3s2)c1`, the Potency result in assay [1] and in assay [2] was “inactive” throughout.

With `Cc1nc(N2CCOCC2)c2nc(-c3ccccc3)n(CCCN3CCOCC3)c2n1`, the Potency result in assay [1] and in assay [2] was “inactive” throughout.
